Screening data deposited in PubChem by National Center for Advancing Translational Sciences (NCATS).
Anesthetic bind: qHTS Assay for Identification of Novel General Anesthetics; 350,000 compounds, 0.074% hits; Potency, µM (doses to about 77.5 µM), actives largely listed as inhibitors; apoferritin/1-aminoanthracene competitive binding, fluorescence; also: nearly all actives have a fitted effect of over 20% in size
Target sequence (P02791 2-175 limits assumed): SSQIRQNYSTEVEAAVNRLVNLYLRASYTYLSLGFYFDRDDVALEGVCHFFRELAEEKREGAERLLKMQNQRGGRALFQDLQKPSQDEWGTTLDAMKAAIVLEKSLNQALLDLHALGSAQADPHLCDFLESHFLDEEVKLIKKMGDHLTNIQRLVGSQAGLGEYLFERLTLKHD
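Read-out: endpoint 1-AMA fluorescence, excitation 380 nm and emission 535 nm, after compounds sit 10 min at room temperature with 10 uM horse-spleen apoferritin in 50% saturated 1-AMA/PBS. Values come from four-parameter Hill fits.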
MmCpn inh: Inhibitors of TCP-1 ring complex (TRiC) of Methanococcus maripaludis (MmCpn): qHTS | purified Mm-Cpn ATPase, ADP Transcreener TR-FRET | Potency, µM (highest dose often 76.9 µM), hits mostly inhibitors | 330,000 compounds, 0.031% hits | AID 504842, 2011; also: nearly all actives have a fitted effect of over 80% in size
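Compound-treated chaperonin, 25 nM final, turns over 10 uM ATP at 37°C for 30 min following a 10 min preincubation; ADP generated competes with ADP-d2 for Eu-cryptate antibody, lowering FRET.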
CCT modulator: High-Throughput Screening for Modulators of Cytosolic Chaperonin Activity. purified chaperonin ATPase assay, HTRF ADP detection, 30 min. activity change, % (no concentration beside the values), hits read low. 360,000 compounds, 0.3% hits. AID 651819, 2012; in the data active = activity change below about -30%
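We incubate TRiC, 40 or 20 nM final, with library compounds at 76 uM and 10 uM ATP for 30 min at 37 °C. ADP formed is detected with Transcreener HTRF reagents after 30 min at room temperature.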
ERG-DNA inh: qHTS for Small Molecule Inhibitors of the ERG Ets/DNA interaction | fluorescence polarization, His-ERG Ets domain / labelled DNA | Potency, µM (series often up to 76.9 µM), usual class: inhibitors | Transcriptional regulator ERG (Homo sapiens), P11308 | 370,000 compounds, 0.028% hits; active = well fitted inhibition curve with a large enough effect in the polarisation, with a control signal flat; inconclusive = small, poorly fitted or top-dose-only effect, or effect the other way, or a change in a side signal; inactive = no such curve, though single readings can be large or run the other way; the % refers to the polarisation;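 also: polarization taken with two DNA probes labelled with fluorescein and Texas red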
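His-tagged ERG Ets domain (1 uM in the protein solution; 300mM KCl, 50mM Tris-HCl, 1mM EDTA, 1mM DTT, pH 7.5) received compound, then a probe mix of 5 nM fluorescein-DNA and 100nM Texas-615-DNA. Fluorescence polarization was read for both dyes.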
A number is an active result; i = inactive; ? = inconclusive; nt = no result shown. This is a sample that favours compounds with a hit; in the whole collection about 0.39% have one here. Unless noted, calls follow the shape of the dose curve; as a rule, active = well fitted curve in the direction sought with a large enough effect; inconclusive = small, poorly fitted or top-dose-only effect, or another doubt; inactive = no such curve, though single readings can be large; an effect the other way counts as inactive or inconclusive.

SMILES	Anesthetic bind	MmCpn inh	CCT modulator	ERG-DNA inh
CCCCCCC(Cl)(Cn1ccnc1)c1ccccc1 (centres undefined)	nt	nt	-35	i
Cc1cccc2c3c(ccc12)C1=C(C(=O)C3=O)[C@@H](C)CO1	i	nt	nt	nt
COC(=O)CSc1nc2sc3c(c2c(=O)n1C1CCCCC1)CCN(C)C3	?	i	nt	nt
CCN1/C(=C\C=C\C2=[N+](CC)c3ccccc3C2(C)C)C(C)(C)c2ccccc21	28µM	i	i	i
N#CC1=C(N)Oc2c(c(=O)sc3ccccc23)C1c1cccnc1 (centres undefined)	i	i	-43	i
COc1cccc(-n2c(/C=C/c3ccccn3)nc3ccccc3c2=O)c1	i	i	i	i
COc1cccc(C2CCN(CC(=O)Nc3cc(Cl)ccc3OC)CC2O)c1 (centres undefined)	i	i	i	20µM
COC1C(C)OC(OC2CC(C)(O)Cc3cc4c(c(O)c32)C(=O)c2c(O)cc3c(c2C4=O)OC2OC3(C)C(O)C(N(C)C)C2O)C(OC)C1(C)OC (centres undefined)	nt	nt	i	7.1µM
C=C1CCC(O)C/C1=C/C=C1\CCC[C@]2(C)[C@@H]([C@H](C)CCCC(C)C)CC[C@@H]12 (some centres undefined)	i	nt	nt	nt
O=C(Nc1cccc(C(=O)Nc2cc(C(=O)Nc3ccc([S+](=O)([O-])[O-])c4cc([S+](=O)([O-])[O-])cc(SOOO)c34)ccc2F)c1)Nc1cccc(C(=O)Nc2cc(C(=O)Nc3ccc([S+](=O)([O-])[O-])c4cc([S+](=O)([O-])[O-])cc([S+](=O)([O-])[O-])c34)ccc2F)c1	i	nt	nt	nt
COC1=CC(=O)OC(CCc2ccc3c(c2)OCO3)C1 (centres undefined)	nt	nt	-32	i
CN1CCC23c4c5ccc(O)c4O[C@@H]2[C@H](O)C=CC3C1C5 (some centres undefined)	nt	i	-45	i
Cc1cccc(N(C)S(=O)(=O)c2cc(-c3cnc(C4CC4)o3)ccc2C)c1	i	nt	nt	i
Cc1cc2ccccc2n1CCNC(=O)COc1ccccc1	i	i	-32	?
C[C@]12CCC3C(CC[C@H]4C[C@H](O)CC[C@]34C)C1C[C@H](O)[C@H]2O (some centres undefined)	nt	nt	i	i
CCOC(=O)c1ccc(NC(=O)CSc2cc(=O)n(CC)c3ccccc23)cc1	?	nt	nt	i
COc1cc(C=C2C(=O)NC(=O)NC2=O)ccc1OCc1ccc([N+](=O)[O-])cc1	?	i	i	i
CCOC(=O)CC1c2ccccc2-n2nncc2CN1C (centres undefined)	nt	nt	-86	i
Cc1ccc(-n2c(/C=C/c3ccc4c(c3)OCO4)nc3ccccc3c2=O)cc1	i	i	nt	nt
COC(=O)[C@@H]1N=C(c2ccc(OC)cc2)O[C@]12C(=O)N(Cc1ccc(OC)cc1)c1ccccc12	nt	nt	-47	nt
O=C(Cn1c(=O)nc(-c2ccccc2)c2cc(Cl)ccc21)NCc1ccccc1	i	nt	nt	i
CCOCCc1nn2c(=O)cc(COC(=O)Cc3ccccc3)nc2s1	?	nt	nt	i
COc1ccc(-c2nc(C)c(CCNC(=O)C(=O)Nc3c(C)cccc3C)s2)cc1OC	?	nt	nt	i
CCOC(=O)CC1c2ccccc2-n2nncc2CN1CC1CCCCC1 (centres undefined)	nt	nt	i	nt
Cc1cccc(-n2c(/C=C/c3ccccn3)nc3ccccc3c2=O)c1	i	i	-38	i
SMILES	Anesthetic bind	MmCpn inh	CCT modulator	ERG-DNA inh
COc1cc(/C=C(/C)[N+](=O)[O-])ccc1OCc1ccccc1Cl	i	i	-31	i
Cc1cn([C@H]2C[C@H](O)[C@@H](CO)O2)c(=O)[nH]c1=O	i	nt	nt	nt
CCCCCCn1c(O)c(C=NCCCn2ccnc2)c(=O)[nH]c1=O	i	i	i	i
CC[n+]1c(-c2ccccc2)c2cc(N)ccc2c2ccc(N)cc21	i	nt	i	16µM
C[C@@H]1O[C@@H](O[C@H]2CC[C@@H](O[C@H]3[C@H](O)C[C@H](c4ccc5c(c4O)C(=O)C4=C(C5=O)[C@@]5(O)C(=O)C[C@](C)(O[C@H]6CC[C@H](O[C@H]7C=CC(=O)[C@H](C)O7)[C@H](C)O6)C[C@@]5(O)C=C4)O[C@@H]3C)O[C@H]2C)C=CC1=O	i	nt	nt	nt
C[n+]1ccc(-c2ccccc2)c2ccccc21	nt	i	-32	i
COc1ccc(-n2c(/C=C/c3ccc4c(c3)OCO4)nc3ccccc3c2=O)cc1	i	i	-40	i
C[C@]12CCC3C(CC[C@H]4C[C@@H](O)CC[C@]34C)C1=CC[C@@H]2O (some centres undefined)	nt	nt	-35	nt
O=C(c1cc(F)ccc1F)C1CCCN(CCCc2ccccc2)C1 (centres undefined)	i	i	-30	i
CCOC(=O)C1CCCN(c2ccc([N+](=O)[O-])c3nonc23)C1 (centres undefined)	i	i	i	3.2µM
COc1ccc(Cn2c(O)c(/C=N/NC(=O)c3ccccc3)c(=O)[nH]c2=O)cc1	i	i	i	i
CN(C)c1ccc(/C=C/c2cc[n+](C)c3ccccc23)cc1	?	?	i	i
O=C1NC(=O)C(=Cc2ccccc2OCCOc2ccc([N+](=O)[O-])cc2)C(=O)N1	?	i	-32	i
CCOC(=O)N1CCN(/[N+]([O-])=N/Oc2ccc([N+](=O)[O-])cc2[N+](=O)[O-])C(C)C1 (centres undefined)	i	nt	nt	nt
C=CCN1C(=O)NC(=O)/C(=C\c2ccc(-c3ccccc3[N+](=O)[O-])o2)C1=O	40µM	i	i	i
